Data published in PubChem BioAssay AID1376 (SRMLSC, 2008).
“And” between values parts separate entries of the source, which are not always exact repeats. Equal entries are not always repeated. The campaign covered roughly 220,000 compounds. About 530 (0.24%) were called active. This is one part of a sample in which actives are shown more often than they occur. Potency and affinity values are given separately. Unmarked numbers belong to inactive results. Cut-off read from the data, not from the text of the source: active = inhibition above about 13%; inconclusive = no clear call, values can overlap the other calls; inactive = below that.

What follows are compounds tested against Bifunctional protein GlmU (Mycobacterium tuberculosis (strain ATCC 25618 / H37Rv)) (UniProt P9WMN3) (assay: inhibition of mycobacterial GlmU enzyme – biochemical, glucosamine-1-phosphate acetyltransferase (AID 1376;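 note: 0% = complete reaction with vehicle and 100% = reaction without substrate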)). Conditions: M. tuberculosis GlmU acetyltransferase enzyme assay; active compounds read high;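 tested at 30 µM in the primary screen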.
Bifunctional protein GlmU (Mycobacterium tuberculosis (strain ATCC 25618 / H37Rv)), sequence (P9WMN3 whole entry, looked up): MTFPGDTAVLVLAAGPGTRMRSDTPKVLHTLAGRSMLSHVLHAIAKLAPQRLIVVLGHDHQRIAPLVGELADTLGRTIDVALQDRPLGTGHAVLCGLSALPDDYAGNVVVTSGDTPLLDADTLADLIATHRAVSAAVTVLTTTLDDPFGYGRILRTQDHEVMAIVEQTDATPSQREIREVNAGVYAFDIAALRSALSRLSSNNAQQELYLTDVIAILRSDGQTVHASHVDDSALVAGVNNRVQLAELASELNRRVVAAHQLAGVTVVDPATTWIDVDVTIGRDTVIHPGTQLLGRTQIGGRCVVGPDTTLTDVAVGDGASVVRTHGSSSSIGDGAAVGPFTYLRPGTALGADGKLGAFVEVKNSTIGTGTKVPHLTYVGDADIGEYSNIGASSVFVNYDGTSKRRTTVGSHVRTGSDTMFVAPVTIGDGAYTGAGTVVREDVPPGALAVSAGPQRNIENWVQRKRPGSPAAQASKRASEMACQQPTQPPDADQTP

| SMILES | inhibition |
| --- | --- |
| CC(C)(C)OC(=O)N/N=C/c1c[nH]c2ccccc12 | 2.23% |
| CC1=NN(C(=O)CSCc2ccccc2)C(O)(c2ccc(Cl)cc2)C1 (stereo unspecified) | 0.2% |
| COc1ccc(NC(=O)N(Cc2cccs2)Cc2cc3cc4c(cc3[nH]c2=O)OCO4)cc1 | 1.28% |
| COC(=O)Cc1ccc(NC(=S)NCCO)cc1 | -2% |
| c1ccc(CCn2nnnc2C(c2cccnc2)N2CCN(c3ccccc3)CC2)cc1 (stereo unspecified) | -3.96% |
| COc1ccc(OCc2n[nH]c(=S)o2)cc1 | 2.56% |
| CC(=O)CC(c1ccc([N+](=O)[O-])cc1)c1c(O)c2ccccc2oc1=O (stereo unspecified) | 1.67% |
| COCCCN1C(=O)CS/C1=N\S(=O)(=O)c1ccccc1 | 5.52% |
| Cc1cc(C)n2nc(C(=O)NCc3ccccc3)nc2n1 | -3.46% |
| CCOc1nc2c(c(=O)n(C)c(=O)n2C)n1Cc1ccccc1Cl | 1.39% |
| COc1cc(-c2ccc(Nc3ccccc3C(=O)O)c(OC)c2)ccc1Nc1ccccc1C(=O)O | 27.4% (active) |
| O=C(O)C(Cc1cc(Cl)ccc1Cl)Sc1nc2ccccc2[nH]1 (stereo unspecified) | -6.33% |
| NS(=O)(=O)c1ccc(CCNC(=O)CCCC2=NS(=O)(=O)c3ccccc3N2)cc1 | 2.45% |
| O=C1OC(c2cccs2)=N/C1=C\c1ccc(-c2cccc(Cl)c2)o1 | 7.15% |
| CC(C)OC(=O)c1cccc(C(=O)Nc2cccc(NC(=O)c3cccc(C(=O)OC(C)C)n3)n2)n1 | 2.69% |
| FC(F)Oc1ccc(NC(=S)NCCc2ccccn2)cc1 | -3.82% |
| C(=N\Nc1ncnc2ccccc12)/c1ccccc1 | 4.18% |
| O=c1c2[nH]c3cccc(Cl)c3c2ncn1CCN1CCCCC1 | 0.41% |
| CCCCOc1ccc(C2CCC(C(C)=O)C(C)C2)cc1 (stereo unspecified) | 13.4% (active) |
| Cc1nn(Cc2ccccc2)c(=O)n1N(C)c1ncc(C(F)(F)F)cc1Cl | -3.42% |
| CCn1c(SCC(=O)NCCc2ccccc2)nnc1C(C)C | 1.51% |
| O=C(O)COc1ccc(NC(=O)c2cccs2)cc1 | -5.47% |
| Cc1ccc(C(=O)O)cc1-c1ccc(/C=C2\SC(=O)N(CC(=O)Nc3ccccc3)C2=O)o1 | 6.53% |
| COc1ccc(N2C(=O)C(Cl)=C(Nc3ccccc3OC)C2=O)cc1 | 3.86% |

| SMILES | inhibition |
| --- | --- |
| Cc1ccc(-c2nc(C)sc2CC(=O)NCc2ccco2)cc1 | 14.4% (active) |
| Cc1nnc(Sc2cc(NCCO)c([N+](=O)[O-])c3nonc23)s1 | 1.7% |
| Nc1c(C(=O)NCC2CCCO2)sc2nc3c(c(-c4ccco4)c12)CC/C3=C\c1ccco1 (stereo unspecified) | 12.4% |
| Cn1c(SCC(=O)N/N=C/C=C/c2ccco2)nc2ccccc21 | 13% (active) |
| CCOc1cc(CNCc2cccs2)ccc1OCC(=O)NC(C)(C)C | 4.39% |
| COc1ccc(C2C(C(C)=O)=C(O)C(=O)N2c2cccnc2)cc1OC (stereo unspecified) | 1.89% |
| CCCC(c1nnnn1CCc1ccccc1)N1CCN(C(=O)c2ccco2)CC1 (stereo unspecified) | 5.26% |
| COc1ccc(Cl)cc1NC(=O)NC(C)c1ccncc1 (stereo unspecified) | 13% (active) |
| Cc1ccc(/C=N/NC(=O)C[n+]2ccccc2)o1 | 5.08% |
| Cc1cc(C=C2C(=O)c3ccccc3C2=O)c(C)n1-c1cccc(C(=O)O)c1 | 7.28% |
| O=C(CSc1nc2ccccc2[nH]1)Nc1ccccc1N1CCOCC1 | 2.16% |
| CCOc1ccc(N2C(=O)C(Cl)=C(Nc3ccccc3O)C2=O)cc1 | 7.85% |
| COc1ccc(NC(=O)c2ccccc2-c2ccccc2)c(C)c1 | -1.21% |
| CS(=O)(=O)N1CCC(C(=O)N2CCN(Cc3ccccc3)CC2)CC1 | 0.44% |
| O=[n+]1c2c(n([O-])c3c1CCC3)CCCC2 | -2.34% |
| O=C(N/N=C\c1ccccn1)C1c2ccccc2Oc2ccccc21 | -4.47% |
| COc1cccc2c1OC1(C)CC2NC(=O)N1 (stereo unspecified) | 7.2% |
| COc1ccccc1N1C(=N)S/C(=C\c2ccc(-c3ccccc3C(=O)O)o2)C1=O | 8.5% |
| CC1CCC(NC(=O)c2ccc(/C=C3\Oc4ccccc4N(C)C3=O)cc2)CC1 (stereo unspecified) | -2.49% |
| CCOC(=O)CSc1nc(C)c(C(C)=O)cc1C(N)=O | 1.16% |
| CC(C)(C)S(=O)(=O)c1ccsc1C(=O)O | 0.11% |
| Clc1ccc(Cn2cnc3ccccc32)cc1 | -0.58% |
| CCc1ccc2oc(C(=O)Nc3ccc(S(N)(=O)=O)cc3)c(C)c2c1 | 1.87% |
| CCOc1ccc(/C=N/Nc2nc(=O)[nH]nc2C)cc1OC | 2.62% |

| SMILES | inhibition |
| --- | --- |
| O=[N+]([O-])c1cc(/C=N\Nc2nc(-c3ccccc3)cs2)ccc1O | 7.14% |
| Cc1cc(C)c2c(=O)n(CC(=O)Nc3ccc(Cl)cc3)sc2n1 | 13% (active) |
| O=C1N=c2ccccc2=C1c1sc(=S)n(NC(=O)c2ccccc2)c1O | 13.4% (active) |
| Cc1ccc(C(=O)OC2OC(=O)C(Cl)=C2N2CCOCC2)cc1 (stereo unspecified) | 7.25% |
| Cc1cc(C(=O)CSc2n[nH]c(N)n2)c(C)n1-c1ccccc1 | 1.04% |
| CCC(=O)Nc1ccc(Oc2ccc3c(c2)C(=O)N(c2ccc(O)cc2)C3=O)cc1 | 2.87% |
| CCN(C(=O)c1nn(-c2ccc(OC)cc2)c(=O)c2c1c1ccccc1n2C)c1ccc(OC)cc1 | -3.7% |
| O=C(CNc1cccc(C(F)(F)F)c1)N/N=C/c1ccccc1C(=O)O | 13.4% (active) |
| CN1CCc2nc(SCc3ccccc3Br)c(C#N)cc2C1 | -4.18% |
| COc1cc(OC)c(-c2c3cc(O)c(=O)cc-3oc3cc(O)c(O)cc23)cc1OC | 8.01% |
| CCOC(=O)c1nc2sc3c(c2c(=O)[nH]1)CCCC3 | 4.84% and 1.97% |
| COc1ccc(/C=N/N(Cc2ccccc2)c2ccccc2)cc1O | 6.68% |
| Nn1c(Cc2ccc(F)cc2)n[nH]c1=S | -2.75% |
| Cc1cc(C)c(C#N)c(SCC(=O)c2ccc(Cl)cc2Cl)n1 | 14.2% (active) |
| Cc1cc(C)n2nc(SCCC(=O)NCCc3ccccc3)nc2n1 | -3.62% |
| CCCCNC(=O)CNC(=S)N(Cc1ccccc1)Cc1cccs1 | 4.12% |
| COc1ccc(C2(C)NC(=O)N(CC(=O)NCCC3=CCCCC3)C2=O)cc1OC (stereo unspecified) | -7.87% |
| O=C(CSc1ccc(-c2ccccn2)nn1)NC1CCCCC1 | -1.08% |
| CCO[C@@H]1OC(C(=O)Nc2ccccc2)=C[C@H](c2ccc(Br)cc2)[C@H]1CCCO | 1.98% |
| CCOP(=O)(C1=C(O)C(=O)C(C(C)(C)C)=CC1=O)c1ccccc1 (stereo unspecified) | 19.3% (active) |
| COc1ccc(CN2C(=O)/C(=C/c3ccc(-c4ccc(Cl)c(C(=O)O)c4)o3)SC2=S)cc1 | 9.33% |
| O=C(c1coc(=O)c(Br)c1)N1CCC(C(O)(c2ccccc2)c2ccccc2)CC1 | -1.06% |
| CCn1c(-c2ccc(N(C)C)cc2)nc2ccccc21 | 13.3% (active) |
| O=C(NCCCN1CCOCC1)c1sc2cc(F)ccc2c1Cl | -2.73% |

| SMILES | inhibition |
| --- | --- |
| CC(NC(=O)CSC(=S)N(C)C)C12CC3CC(CC(C3)C1)C2 (stereo unspecified) | 2.22% |
| CCOC(=O)c1cc(-c2ccc(/C=C3/C(=O)NC(=O)C(C#N)=C3C)o2)ccc1Cl | -3.05% |
| CC1=C(C#N)C(=O)N(C2CCS(=O)(=O)C2)C(=O)/C1=C\c1ccco1 (stereo unspecified) | 25.3% (active) |
| O=S(=O)(N1CCOCC1)n1cnc2ccccc21 | 3.88% |
| Cc1ccccc1-n1c(SCC(=O)N2CCC(C(=O)O)CC2)nnc1-c1ccncc1 | 1.39% |
| CCOC(=O)C(NC(C)=O)(OCc1ccccc1)C(F)(F)F (stereo unspecified) | 1.91% |
| O=C(NCCO)C(c1ccccc1)c1ccccc1 | -1.82% |
| CCOC(=O)Cc1csc(NC(=O)c2cc(C)cc(C)c2)n1 | -2.68% |
| CN(CC(=O)NCCc1ccc(Cl)cc1)S(=O)(=O)c1ccc2c(c1)c(=O)n(C)c(=O)n2C | -0.75% |
| Cc1cc(N2CCC(C(=O)NC3CCCCC3)CC2)nc(-c2ccccc2)n1 | 13.9% (active) |
| Cc1[nH]c(=O)[nH]c(=O)c1/C=N/NC(=O)[C@@H](NC(=O)OC(C)(C)C)C(C)C | -0.37% |
| O=[N+]([O-])c1cccc(/C=N/Nc2ccccn2)c1 | 0.69% |
| Cc1ccc(OCC(=O)Nc2ccc(S(=O)(=O)N3CCCCC3)cc2)c([N+](=O)[O-])n1 | -4.33% |
| O=C(/C=C/NNC(=O)c1cccc(Br)c1)c1cccc(Br)c1 | 12.9% (active) |
| CCOC(=O)C1CCN(c2nc(C)cc(C)c2C#N)CC1 | -1.41% |
| COc1ccc(C)cc1-n1nnnc1SCC(=O)Nc1cc(C)on1 | 4.65% |
| Cc1cc(C(F)F)n2ncc(C(=O)NCc3ccccc3)c2n1 | 1.36% |
| CCOC(=O)C1C(=O)NC(SCC(=O)OC)=C(C#N)C1c1ccccc1OCC (stereo unspecified) | -2.95% |
| Cc1cccc(N=C2NC(=O)/C(=C/C=C/c3ccco3)S2)c1C | -4.23% |
| O=C(O)CC(C(=O)O)N1C(=O)/C(=C/C=C/c2ccco2)SC1=S (stereo unspecified) | 17.9% (active) |
| C/C=C1/CN2[C@@H]3C4CO[C@@H]3c3c([nH]c5cc(OC)ccc35)[C@@H]2CC14 (stereo partly specified) | 4.24% |
| COc1ccc(-c2cc3nc(-c4ccccc4)cc(N4CCC5(CC4)OCCO5)n3n2)cc1 | 5.97% |
| O=C1CSC(=Nc2cccc(Cl)c2Cl)N1Cc1cccnc1 | 1.06% |
| Cc1ccc(C)c(C2=CSC3=NS(=O)(=O)CCN23)c1 | 14.7% (active) |
